Consider nine molecules from PubChem BioAssay (Tox21).

Molecules are shown by their SMILES. “And” between values parts separate entries of the source, which are not always exact repeats. Equal entries are not always repeated. Inconclusive results are not listed. Some compounds were tested as several samples or in several runs, with calls that do not always agree. The source made the active and inactive calls. Unless noted, the call rests on the fitted dose curve.

For experiment [1], the target named is Gonadotropin-releasing hormone receptor (Homo sapiens) (UniProt P30968). Put plainly: Human gonadotropin-releasing hormone receptor (GnRHR) small molecule agonists, calcium flux assay in GnRHR-HEK293 cells (AID 1920063). Further: nearly all actives have a fitted effect of over 35% in size. Further: potency means the concentration at half of the fitted maximal effect. The procedure, abridged:
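Cells: HEK293 stably expressing human GnRHR. Steps: overnight (18 h) culture, 1 h calcium dye loading at 37 C, compound addition, kinetic fluorescence read at 480/540 nm. Each compound tested at 15 concentrations in triplicate.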

The nature of experiment [2]: G protein-coupled receptor (GPCR) small molecule agonists, calcium flux assay: HEK293 wild type cell line counter screen (AID 1920065). An outline of the steps:
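Counter-screen of the Tox21 10K library for non-specific calcium release: dye-loaded cells received compounds in DMSO and were monitored by kinetic fluorescence (480/540 nm, 3 min). Fifteen concentrations, run in triplicate.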

The nature of experiment [3]: p53 small molecule agonists, cell-based qHTS assay with human liver microsomes: qHTS cell viability counter screen (AID 1963579). Further: nearly all actives have a fitted effect of over 45% in size. Further: potency means the concentration at half of the fitted maximal effect. The procedure, abridged: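 Tox21 library compounds, delivered from DMSO stocks, were tested on p53RE-bla cells together with 0.5 mg/mL human liver microsomes and 0.5 mg/mL NADPH (final) over 16 h at 37 C; CellTiter-Glo luminescence served as the cytotoxicity measure.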

Experiment [4] can be described thus: p53 small molecule agonists, cell-based qHTS assay with rat liver microsomes: qHTS cell viability counter screen (AID 1963580). Further: nearly all actives have a fitted effect of over 45% in size. The procedure, abridged:
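p53RE-bla HCT-116 cells (4,000/well) rested 5 h at 37 C, then given Tox21 compounds in DMSO with rat liver microsomes (0.5 mg/mL final) plus NADPH (0.5 mg/mL final) for 16 h at 37 C. Viability read by CellTiter-Glo luminescence after 30 min at room temperature.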

Experiment [5] can be described thus: p53 small molecule agonists, cell-based qHTS assay: qHTS cell viability counter screen (AID 1963581). Further: nearly all actives have a fitted effect of over 45% in size. An outline of the steps: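 Cells: HCT-116 with p53 response element-driven beta-lactamase. Treatment: 16 h, 37 C, compounds in DMSO. Read: CellTiter-Glo luminescence after 30 min RT.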
The target of experiment [6] is 5-hydroxytryptamine receptor 2A (Homo sapiens) (UniProt P28223). In words: 5-hydroxytryptamine receptor 2A (HTR2A) small molecule antagonists, cell-based qHTS assay (AID 1963586). Further: nearly all actives have a fitted effect of over 45% in size. Further: potency means the concentration at half of the fitted maximal effect. An outline of the steps: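 Antagonist-mode intracellular calcium assay: DOI (4 nM) added after 5 min compound pre-incubation at room temperature to dye-loaded HTR2A-CHO cells. Fluorescence followed for 3 min, sampled every second.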

The target is the same in experiment [7]. Put plainly: 5-hydroxytryptamine receptor 2A (HTR2A) small molecule agonists, cell-based qHTS assay (AID 1963587). Further: nearly all actives have a fitted effect of over 30% in size. Further: potency means the concentration at half of the fitted maximal effect. The procedure, abridged: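 HTR2A-CHO cells, plated 18 h at 37 C/5% CO2, dye-loaded 1 h at 37 C; compounds in DMSO added by pin tool (agonist mode). Intracellular calcium flux read as kinetic fluorescence on FDSS over 2 min at 1 s intervals.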

For experiment [8], the target named is Muscarinic acetylcholine receptor M1 (Homo sapiens) (UniProt P11229). Put plainly: Cholinergic receptor muscarinic 1 (CHRM1) small molecule antagonists, cell-based qHTS assay (AID 1963588). Further: nearly all actives have a fitted effect of over 40% in size. The procedure, abridged: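 CHRM1-CHO calcium-flux assay, antagonist mode. Cells were seeded 18 h, dye-loaded 1 h at 37 C and given compound for 5 min at RT, then acetylcholine was added at 50nM. FDSS fluorescence was read 3 min; 15 concentrations, three runs.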

A short description of experiment [9]: cAMP Responsive Elements (CRE) small molecule antagonists, cell-based qHTS assay (AID 1963591; active means well fitted inhibition curve with a large enough effect in the signal ratio in the repeat runs, not every such curve was filed as active; the % refers to the signal ratio). An outline of the steps: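 Antagonist mode: test compounds are co-incubated with the adenylyl cyclase activator NKH477 (0.25 uM final) on CRE-bla HEK293T cells for 3 h at 37 °C, followed by LiveBLAzer substrate loading.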
For experiment [10], the target named is Beta-2 adrenergic receptor (Homo sapiens) (UniProt P07550). In words: Adrenergic beta2 receptor (ADRB2) small molecule antagonists, cell-based qHTS assay (AID 1963592). Further: series mostly up to about 92 µM; nearly all actives have a fitted effect of over 50% in size. An outline of the steps: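 Cells (CHO, stable ADRB2 overexpression) incubated 18-20hr at 37C; compounds added from DMSO; agonist mix (1nM isoproterenol, 100uM IBMX, 25uM Ro-20-1724) added; 0.5hr RT; d2-cAMP and anti-cAMP-cryptate added; 1hr RT; 665/615 nm read.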

The target is the same in experiment [11]. In words: Adrenergic beta2 receptor (ADRB2) small molecule agonists, cell-based qHTS assay (AID 1963593).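 Further: CHO cells stably overexpressing human ADRB2.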 An outline of the steps:
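CHO cells stably over-expressing ADRB2 were plated overnight at 37C, then dosed with compounds plus a stimulation mix containing 100uM IBMX and 25uM Ro-20-1724 for 0.5hr at room temperature. cAMP was measured by HTRF competition, 1hr.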

In experiment [12] the target is D(2) dopamine receptor (Homo sapiens) (UniProt P14416). In words: Dopamine D2 receptor (DRD2) small molecule agonists, cell-based qHTS assay (AID 1963594). Further: nearly all actives have a fitted effect of over 35% in size. An outline of the steps:
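HEK293 cells stably expressing DRD2 were cultured 24 h at 37 C, then given Ro20-1724 (0.1 mM final) and compounds for 10 min at room temperature. NKH477 (200nM) was then added for 30 min. cAMP was read by HTRF.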

For experiment [13] the target is unchanged. In words: Dopamine D2 receptor (DRD2) small molecule antagonists, cell-based qHTS assay (AID 1963595; active means well fitted inhibition curve with a large enough effect in the signal ratio in the repeat runs, with a control signal flat; the % refers to the signal ratio). An outline of the steps: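 Antagonism was scored as restored cAMP in HEK293-DRD2 cells. These cells were stimulated with 200 nM NKH477 and 12 nM quinpirole for 30 min at room temperature, in the presence of 0.1 mM Ro20-1724.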
The nature of experiment [14]: p53 small molecule agonists, cell-based qHTS assay with human liver microsomes (AID 1963577).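 Further: p53 response element beta-lactamase reporter cells with liver microsomes plus NADPH.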 The procedure, abridged:
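Metabolically competent format: test substances, human liver microsomes and NADPH (both 0.5 mg/mL final) incubated with p53RE-bla cells 16 h at 37 C. Beta-lactamase reporter signal then quantified by fluorescence.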

Experiment [15] in a line: p53 small molecule agonists, cell-based qHTS assay with rat liver microsomes (AID 1963578). The procedure, abridged:
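Each plate received p53RE-bla cells, then compound, then rat liver microsomes and NADPH (both 0.5 mg/mL final). Plates were held 16 h at 37 C, and beta-lactamase activity was detected with LiveBLAzer over 2 h.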

Experiment [16] is described as follows: p53 small molecule agonists, cell-based qHTS assay (AID 1963582; active means well fitted activation curve with a large enough effect in the signal ratio in the repeat runs, not every such curve was filed as active; the % refers to the signal ratio). The procedure, abridged:
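Quantitative HTS in p53RE-bla cells: after a 5 h settling period, compounds delivered in DMSO were left on cells for 16 h at 37 C, and reporter induction was measured as fluorescence following 2 h substrate loading.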

For experiment [17], the target named is Muscarinic acetylcholine receptor M1 (Homo sapiens) (UniProt P11229). In words: Cholinergic receptor muscarinic 1 (CHRM1) small molecule agonists, cell-based qHTS assay (AID 1963589). Further: nearly all actives have a fitted effect of over 35% in size. An outline of the steps:
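Agonist-mode qHTS in CHO cells stably carrying human muscarinic M1. Intracellular calcium is tracked by fluorescence every second after compound transfer; each compound runs at 15 concentrations in three independent runs.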

Experiment [18] in a line: cAMP Responsive Elements (CRE) small molecule agonists, cell-based qHTS assay (AID 1963590). An outline of the steps:
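Agonist mode qHTS in CRE-bla HEK 293T cells: compounds dosed from DMSO for 3 h at 37 C/5% CO2, followed by LiveBLAzer B/G FRET substrate for 2 h at room temperature.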

Experiment [19] has as its target KiSS-1 receptor (Homo sapiens) (UniProt Q969F8). Put plainly: Human kisspeptin (KISS1R) small molecule agonists, calcium flux assay in KISS1R-HEK293 cells (AID 1920064; active means well fitted activation curve with a large enough effect in the repeat runs). An outline of the steps: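 Cells plated and incubated 18 h; dye added, 1 h at 37 C; compounds in DMSO pinned in; signal read at 480/540 nm every second for 3 min. Each compound tested at 15 concentrations in triplicate.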

5-hydroxytryptamine receptor 2A (Homo sapiens), sequence (P28223 whole entry, looked up): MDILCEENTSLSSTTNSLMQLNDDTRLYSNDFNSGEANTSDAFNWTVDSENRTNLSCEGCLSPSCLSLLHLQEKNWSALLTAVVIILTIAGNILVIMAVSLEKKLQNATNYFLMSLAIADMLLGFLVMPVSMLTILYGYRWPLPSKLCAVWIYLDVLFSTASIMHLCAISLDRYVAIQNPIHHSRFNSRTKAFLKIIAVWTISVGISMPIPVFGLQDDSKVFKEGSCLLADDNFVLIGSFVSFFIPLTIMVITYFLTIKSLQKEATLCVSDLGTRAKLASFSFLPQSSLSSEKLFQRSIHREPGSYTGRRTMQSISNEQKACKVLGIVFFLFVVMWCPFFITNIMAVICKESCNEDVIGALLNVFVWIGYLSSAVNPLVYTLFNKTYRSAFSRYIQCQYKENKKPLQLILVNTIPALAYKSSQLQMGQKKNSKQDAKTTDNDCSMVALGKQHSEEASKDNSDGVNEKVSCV
KiSS-1 receptor (Homo sapiens), sequence (Q969F8 whole entry, looked up): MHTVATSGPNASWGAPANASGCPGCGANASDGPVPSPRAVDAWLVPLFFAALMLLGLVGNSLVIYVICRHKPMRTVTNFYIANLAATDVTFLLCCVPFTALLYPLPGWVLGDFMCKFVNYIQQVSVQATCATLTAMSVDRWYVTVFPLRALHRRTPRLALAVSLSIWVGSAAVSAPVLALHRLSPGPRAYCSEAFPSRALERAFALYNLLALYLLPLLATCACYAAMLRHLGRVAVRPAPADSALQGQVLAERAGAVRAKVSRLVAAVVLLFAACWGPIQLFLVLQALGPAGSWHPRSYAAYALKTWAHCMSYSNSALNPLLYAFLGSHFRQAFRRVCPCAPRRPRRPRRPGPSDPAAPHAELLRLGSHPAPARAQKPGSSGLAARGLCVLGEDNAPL
Muscarinic acetylcholine receptor M1 (Homo sapiens), sequence (P11229 whole entry, looked up): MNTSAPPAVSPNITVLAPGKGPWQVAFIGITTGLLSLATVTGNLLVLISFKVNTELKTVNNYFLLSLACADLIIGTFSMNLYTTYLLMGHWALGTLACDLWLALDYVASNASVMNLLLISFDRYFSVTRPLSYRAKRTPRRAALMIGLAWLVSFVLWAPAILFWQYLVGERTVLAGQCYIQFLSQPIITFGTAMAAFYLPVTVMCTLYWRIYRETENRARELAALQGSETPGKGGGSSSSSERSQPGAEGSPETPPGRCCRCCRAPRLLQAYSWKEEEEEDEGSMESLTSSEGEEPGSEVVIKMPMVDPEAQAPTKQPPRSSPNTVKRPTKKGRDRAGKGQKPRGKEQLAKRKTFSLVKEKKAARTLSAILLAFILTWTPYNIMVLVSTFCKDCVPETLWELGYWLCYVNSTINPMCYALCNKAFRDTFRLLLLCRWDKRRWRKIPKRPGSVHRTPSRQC
Beta-2 adrenergic receptor (Homo sapiens), sequence (P07550 whole entry, looked up): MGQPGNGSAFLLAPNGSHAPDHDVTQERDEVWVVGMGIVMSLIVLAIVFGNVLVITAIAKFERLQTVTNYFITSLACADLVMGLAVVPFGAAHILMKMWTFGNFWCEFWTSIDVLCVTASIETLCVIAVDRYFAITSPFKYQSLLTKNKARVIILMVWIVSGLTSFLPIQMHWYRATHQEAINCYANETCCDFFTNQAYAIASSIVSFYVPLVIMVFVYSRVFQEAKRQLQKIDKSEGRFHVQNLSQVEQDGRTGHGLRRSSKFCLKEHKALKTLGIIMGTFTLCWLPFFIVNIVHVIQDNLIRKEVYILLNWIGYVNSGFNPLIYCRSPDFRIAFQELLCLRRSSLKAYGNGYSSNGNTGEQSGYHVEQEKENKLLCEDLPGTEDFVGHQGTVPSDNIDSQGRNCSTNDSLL
D(2) dopamine receptor (Homo sapiens), sequence (P14416 whole entry, looked up): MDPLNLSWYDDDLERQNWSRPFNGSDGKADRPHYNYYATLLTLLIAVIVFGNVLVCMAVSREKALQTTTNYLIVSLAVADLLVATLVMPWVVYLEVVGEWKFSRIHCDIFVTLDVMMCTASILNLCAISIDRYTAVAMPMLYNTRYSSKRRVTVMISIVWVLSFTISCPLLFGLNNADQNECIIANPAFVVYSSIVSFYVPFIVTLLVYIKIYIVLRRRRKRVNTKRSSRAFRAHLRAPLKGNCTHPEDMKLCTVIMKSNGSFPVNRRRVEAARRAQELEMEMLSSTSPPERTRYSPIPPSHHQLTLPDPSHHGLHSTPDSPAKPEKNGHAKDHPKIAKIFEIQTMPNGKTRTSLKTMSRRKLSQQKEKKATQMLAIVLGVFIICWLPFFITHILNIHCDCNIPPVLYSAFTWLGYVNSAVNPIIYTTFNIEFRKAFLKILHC
Gonadotropin-releasing hormone receptor (Homo sapiens), sequence (P30968 whole entry, looked up): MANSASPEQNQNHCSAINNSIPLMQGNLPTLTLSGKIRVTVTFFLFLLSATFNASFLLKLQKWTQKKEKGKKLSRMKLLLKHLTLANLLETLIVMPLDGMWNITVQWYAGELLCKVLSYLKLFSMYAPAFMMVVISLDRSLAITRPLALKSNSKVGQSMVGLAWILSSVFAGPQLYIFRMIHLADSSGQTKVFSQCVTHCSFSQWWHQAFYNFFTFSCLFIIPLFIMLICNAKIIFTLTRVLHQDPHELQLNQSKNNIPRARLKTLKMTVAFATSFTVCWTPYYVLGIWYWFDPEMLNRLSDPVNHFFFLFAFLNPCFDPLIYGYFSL

`O=C(O)c1cc2ccccc2cc1O`: the Potency entry in experiment [1], in [2], in experiment [3], in [4], in experiment [5] and in experiment [6] was “inactive” in each case. Further, the Potency result in [7], in experiment [8], in experiment [9], in experiment [10], in [11] and in experiment [12] was “inactive” each time. Besides, the Potency result in experiment [13] was “inactive”.
`CC/C=C\CCOC(=O)C(C)C`: the Potency result in experiment [1], in experiment [2], in experiment [14], in [15], in experiment [3] and in experiment [4] was “inactive” in each case. The Potency entry in experiment [5], in experiment [16], in experiment [6], in [7], in experiment [8] and in experiment [17] was “inactive” each time. For the same molecule, the Potency result in [18], in [9], in experiment [10], in experiment [11], in [12] and in experiment [13] was “inactive” throughout.
For the molecule `CCCCCCCCCCCCCCCC[N+](C)(C)CC`, the Potency in [1] was 13.8 µM (active); in experiment [3], 45.9 µM (active) and inactive; in [6] it was 13.3 µM (active) and 11.6 µM (active); in [7], 43.8 µM (active). The Potency entry in experiment [2], in [14], in [15], in [4], in experiment [5] and in experiment [16] was “inactive” in each case. The Potency entry in [17], in experiment [10], in experiment [12] and in experiment [13] was “inactive” throughout.
Take `OCCOCCN1CCN(C2=Nc3ccccc3Sc3ccccc32)CC1`: the Potency result in experiment [19], in experiment [2], in experiment [14], in experiment [15], in [3] and in [4] was “inactive” each time. The Potency result in [16], in experiment [10], in experiment [11] and in experiment [12] was “inactive” in each case.
Take `O=S(=O)(O)c1ccccc1O`: the Potency result in experiment [1], in [2], in experiment [14], in [15], in experiment [3] and in experiment [4] was “inactive” throughout. Also, the Potency result in experiment [5], in experiment [16], in [6], in experiment [7], in experiment [8] and in experiment [9] was “inactive” in each case. Moreover, the Potency entry in [10], in experiment [11], in experiment [12] and in experiment [13] was “inactive” throughout.
For `Cn1cc(S(C)=O)c(=O)c2ccc(F)cc21` (stereo not given), the Potency result in experiment [1], in experiment [2], in experiment [14], in [15], in experiment [3] and in experiment [4] was “inactive” in each case. In addition, the Potency result in experiment [5], in experiment [16], in experiment [6], in experiment [7], in experiment [8] and in experiment [18] was “inactive” throughout. The Potency result in [9], in experiment [10], in experiment [11], in experiment [12] and in [13] was “inactive” throughout.
`NS(=O)(=O)c1cc2c(cc1Cl)NC(CC1CCCC1)NS2(=O)=O` (stereo not given): the Potency result in experiment [1], in experiment [2], in experiment [14], in experiment [15], in experiment [3] and in experiment [4] was “inactive” throughout. Also, the Potency entry in [5], in experiment [16], in [6], in [7], in [8] and in experiment [18] was “inactive” in each case. The Potency result in [9], in [11] and in experiment [12] was “inactive” in each case.
Regarding `CC(C(=O)O)c1cccc(C(=O)c2ccccc2)c1` (stereo not given), the Potency result in experiment [2], in experiment [16], in experiment [10], in experiment [11], in experiment [12] and in experiment [13] was “inactive” in each case.
For `CNC(=O)NC`, the Potency result in [1], in experiment [19], in experiment [14], in experiment [15], in [3] and in [4] was “inactive” each time. The Potency entry in experiment [5], in [16], in experiment [6], in experiment [7], in [8] and in experiment [17] was “inactive” throughout. Besides, the Potency entry in experiment [18], in experiment [9], in [10] and in experiment [13] was “inactive” throughout.
